TGFb SMAD3 inh: TGF-b pathway inhibition; Potency, µM (highest dose often 46.1 µM), without a hit: at the top dose activity, negative = inhibition, most hits filed as inhibitors; 1.2% of 410,000 active; HepG2 CAGA-GFP TGF-b/SMAD3 reporter, GFP fluorescence, 18 h; TGF-beta stimulated, 500 pg/mL final; further: potency means the concentration at half of the fitted maximal effect; on the % scale 0 is the no-effect control and ±100 the full control effect; nearly all actives have a fitted effect of over 65% in size
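Using HEPG2 CAGA-GFP reporter cells at 1000 cells/well, we pinned test compounds, stimulated with recombinant TGF-beta (500 pg/mL final) and measured total well GFP after 18 h.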
TDP1 cell noCPT: qHTS for Inhibitors of human tyrosyl-DNA phosphodiesterase 1 (TDP1): qHTS in cells in absence of CPT; AID 686978, 2013; DT40 Tdp1-/- hTDP1 cells, no CPT, ATP luminescence, 48 h; Potency, µM (doses to about 46.2 µM), for inactives: top-dose activity change, negative = growth inhibition, actives largely listed as inhibitors; 15% of 420,000 active; further: potency means the concentration at half of the fitted maximal effect; on the % scale 0 is the no-effect control and ±100 the full control effect; nearly all actives have a fitted effect of over 55% in size
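Readout: luminescence from CellTiter-Glo after 30 min in the dark at RT. Cells: DT40 Tdp1-/- with stable hTDP1, 400/well. Exposure: compounds alone, ≥48 hr, 37 °C.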
TDP1 cell CPT: DT40-hTDP1 cell growth loss with CPT; chicken DT40 Tdp1-/-;hTDP1 cells + 20 nM CPT, ATP luminescence, 48 h; Potency, µM (doses to about 46.2 µM), inactives show at the highest dose activity change, negative = growth inhibition, hits mostly inhibitors; 12% of 420,000 active; further: potency means the concentration at half of the fitted maximal effect; on the % scale 0 is the no-effect control and ±100 the full control effect; nearly all actives have a fitted effect of over 55% in size
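Cell growth measured by CellTiter-Glo luminescence after a minimum 48 h, 37 C compound exposure with 20 nM CPT in Tdp1-knockout DT40 cells stably expressing hTDP1, seeded 400/well; qHTS titration format.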
HepG2 tox: kills HepG2 cells in TGF-b inhibitor counter-screen | HepG2 CAGA-GFP viability, ATP luminescence, 18 h | Potency, µM (doses to about 46.1 µM), for inactives: at the highest dose activity change, negative = cytotoxicity, usual class: cytotoxic | 0.76% of 410,000 active | AID 588856; further: potency means the concentration at half of the fitted maximal effect
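HepG2 CAGA-GFP cells (1000/well, DMEM with 1% FBS) received compound, then TGF-beta at 500 pg/mL final, and were incubated 18 hours at 37 degrees C. Viability was read by CellTiter-Glo luminescence. Media-only wells were set as complete cell-killing and DMSO as no toxicity.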
TDP1 inh: TDP1 (human) enzyme inhibition; 0.28% of 350,000 active; Potency, µM (doses to about 130 µM), for the others: at the top dose activity change, negative = inhibition, most hits filed as inhibitors; recombinant TDP1, AlphaScreen DNA substrate cleavage; further: potency means the concentration at half of the fitted maximal effect; on the % scale 0 is the no-effect control and ±100 the full control effect; nearly all actives have a fitted effect of over 40% in size
Target sequence (Q9NUW8 whole entry, looked up): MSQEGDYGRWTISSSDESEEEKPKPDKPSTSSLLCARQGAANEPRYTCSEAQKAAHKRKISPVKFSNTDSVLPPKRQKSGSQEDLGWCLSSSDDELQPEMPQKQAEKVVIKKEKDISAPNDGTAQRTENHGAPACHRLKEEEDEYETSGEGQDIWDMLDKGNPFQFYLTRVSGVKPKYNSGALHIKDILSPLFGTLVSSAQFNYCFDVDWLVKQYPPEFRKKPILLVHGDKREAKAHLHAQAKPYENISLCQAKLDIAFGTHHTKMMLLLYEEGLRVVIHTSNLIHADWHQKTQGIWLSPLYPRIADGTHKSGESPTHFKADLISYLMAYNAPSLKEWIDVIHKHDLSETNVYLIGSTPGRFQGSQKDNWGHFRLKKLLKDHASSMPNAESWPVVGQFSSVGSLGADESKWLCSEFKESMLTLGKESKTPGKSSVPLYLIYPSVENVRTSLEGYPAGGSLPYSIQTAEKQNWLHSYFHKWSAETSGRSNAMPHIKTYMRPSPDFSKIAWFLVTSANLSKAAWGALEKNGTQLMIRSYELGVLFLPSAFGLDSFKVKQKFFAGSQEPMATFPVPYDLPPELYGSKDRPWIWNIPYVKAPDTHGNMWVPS
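Signal: AlphaScreen proximity between streptavidin donor and anti-FITC acceptor beads on intact substrate. Reaction: Tdp1 1 nM, substrate 15 nM final, 5 min RT after 15 min compound preincubation.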
IL1B secr inh: inhibitors of inflammasome signaling (IL-1 beta secretion); THP-1 LPS/ATP IL-1B secretion, AlphaLISA, 16 h; active compounds read low; activity change, % at 57.5 µM; 4.7% of 360,000 active; AID 743279; in the data active means activity change below about -50%; inconclusive means mostly about -30% to -49%; further: on the % scale 0 is the no-effect control and ±100 the full control effect
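Secreted IL-1B measured by AlphaLISA bead assay after 16 h compound exposure of THP-1 cells; compounds (final up to 57.5 uM) added 1 h before LPS (250 ng/mL) and ATP (1.25 mM) stimulation; lower signal means less secretion.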
* hit, by the source's call; ? = inconclusive; . = not tested or not shown; [ ] = remark or other dose. In the library only some 18% were active in any assay of this set; here they are far more common. Unless noted, the call rests on the fitted dose curve; in most records, active means well fitted curve in the direction sought with a large enough effect; inconclusive means small, poorly fitted or top-dose-only effect, or another doubt; inactive means no such curve, though single readings can be large; an effect the other way counts as inactive or inconclusive.

SMILES	TGFb SMAD3 inh	TDP1 cell noCPT	TDP1 cell CPT	HepG2 tox	TDP1 inh	IL1B secr inh
CCCCCNC(=O)C(C1CC1)n1c(=O)c(-c2cc3ccccc3[nH]2)nc2ccccc21 (configuration not stated)	.	?	?	.	.	-3
O=C(NC1CC1)c1cccc(NC(=O)c2cnn(-c3ccccc3)n2)c1	-4%	16µM*	23µM*	-6%	0%	8
COc1ccc(CCNc2cc(C)nc3c(-c4ccc(Cl)cc4)cnn23)cc1OC	?	16µM*	21µM*	-10%	-3%	-15
CCCSc1oc(-c2cccs2)nc1S(=O)(=O)c1ccc(C)cc1	-24%	?	18µM*	0%	0%	.
COc1ccccc1N1CCN(C(=O)c2ccc3[nH]c4c(c3c2)CC(C)CC4)CC1 (configuration not stated)	?	?	16µM*	-9%	14%	-94*
Cc1ccc(C)c(S(=O)(=O)N2CCN(C(=O)c3cc(-c4cccs4)nn3-c3ccccc3)CC2)c1	-1%	?	?	13%	.	-8
Cc1ccc(NCc2nnc(SCC(=O)Nc3cccc(O)c3)n2CC2CCCO2)c(C)c1 (configuration not stated)	0%	?	?	-22%	8%	-51*
CCc1ccc(-n2c(SCC(=O)NC(C)CC)nc3n[nH]c(C)c3c2=N)cc1 (configuration not stated)	?	5.2µM*	5.8µM*	-14%	0%	.
Cc1cccc(C)c1NC(=O)C(c1cccc2ccccc12)n1c(=O)c(-c2cc3ccccc3[nH]2)nc2ccccc21 (configuration not stated)	.	9.2µM*	13µM*	.	.	54
COC(=O)c1ccc(OCC(O)Cn2cnc3cc(C)c(C)cc32)cc1 (configuration not stated)	.	9.2µM*	?	0%	9%	.
COc1cccc(-n2cc(C(=O)NCCc3cccc(C)c3)c3ccccc3c2=O)c1	?	18µM*	?	-32%	0%	.
N=c1c2c(ncn1CCCO)Oc1c(ccc3ccccc13)C2c1ccccc1 (configuration not stated)	?	?	?	-118%	4%	-28
Cc1ccc(NC(=O)c2cccc3c2-c2ccccc2C3=O)cc1C	3%	?	?	-17%	4%	50
C[C@H](NC(=O)c1cccc([N+](=O)[O-])c1)C(=O)OCC(=O)c1ccccc1Br	-7%	2%	-23%	0%	0%	2
c1ccc2c(CN3CCSCC3)cccc2c1	1%	-25%	-28%	-9%	.	-7
O=C(COC(=O)c1ccc(S(=O)(=O)N2CCCC2)cc1)NCc1ccc(Cl)cc1	11%	?	-16%	18%	0%	25
COC(=O)C1=CN(c2cccc(OCc3ccccc3)c2)C(N)=C(C#N)C1c1ccccc1 (configuration not stated)	.	?	?	.	.	8
Cc1ccc(S(=O)(=O)c2cnc(-c3ccccc3)[nH]c2=O)cc1	.	-1%	0%	.	.	.
CCCCN(CCCNC(=O)c1cc(Nc2ccc(OC)c(OC)c2)nc2ccccc12)c1ccccc1	?	13µM*	15µM*	-37%	7%	.
CC(C)Oc1ccc(CNC(=O)C2CCN(c3nc4ccccc4nc3C(F)(F)F)CC2)cc1	?	5.8µM*	4.1µM*	-10%	0%	.
O=c1oc(-c2ccc([N+](=O)[O-])cc2)nc2ccccc12	9%	-24%	?	-2%	4%	-7
Cc1cc(C)c2sc(N(Cc3cccnc3)C(=O)CCS(=O)(=O)c3ccccc3)nc2c1	2.5µM*	2.9µM*	4.1µM*	7.1µM*	-5%	.
COc1ccccc1CCC(=O)Nc1ccc2c(c1)c(=O)n(C)n2-c1cccs1	-17%	3.7µM*	3.7µM*	-23%	.	67
CCN(CC)c1ccc(C=Nc2ccc(N(C)C)cc2)c(O)c1	-21%	16µM*	?	-35%	12%	-21
COc1ccccc1CNC(=O)c1cccc(-c2ccccc2OC)n1	.	.	.	.	12%	.
SMILES	TGFb SMAD3 inh	TDP1 cell noCPT	TDP1 cell CPT	HepG2 tox	TDP1 inh	IL1B secr inh
O=C(c1cnc(N2CCN(c3ncccn3)CC2)c2ccccc12)N1CCN(c2ncccn2)CC1	-2%	15µM*	15µM*	-24%	0%	-54*
CS/C(=N\S(=O)(=O)c1cccs1)Nc1cccc(Cl)c1C	-27%	?	15µM*	-22%	2%	0
NC(=O)NNC(=S)Nc1cccc2ccccc12	6%	6%	-5%	-20%	5%	13
O=C(NC(c1ccc(Cl)cc1)c1cnccn1)C1CCN(CCCc2ccccc2)CC1 (configuration not stated)	1%	?	23µM*	-36%	.	?
Nc1ncc(S(=O)(=O)Nc2ccc(F)cc2F)cn1	0%	9%	1%	-12%	1%	.
CN(C)c1ccc(-c2cccc3nccn23)cc1	?	15µM*	?	-40%	.	31
COc1cccc(CNC(=O)CCCn2nc(C)c3sc4ccccc4c3c2=O)c1	24%	?	16µM*	7%	3%	.
CC(C)C(=O)Nc1ccc(COc2ccccc2CN(Cc2ccccc2)C(=O)OC(C)(C)C)cc1	-14%	15µM*	15µM*	-8%	.	-24
COc1ccc(C)c2sc(N3CCN(C(=O)c4ccco4)CC3)nc12	-23%	18µM*	18µM*	-17%	3%	.
Oc1ccc(Br)cc1/C=N/n1c(C2CCCCC2)n[nH]c1=S	-1%	?	?	-13%	.	0
CC(=O)N[C@@H](c1ccccc1)[C@]1(C)C[C@H]1[C@@H](C)C(=O)Nc1ccc2ccccc2c1	.	.	.	.	12%	.
